AID inhibitor: Primary qHTS assay for inhibitors of Activation Induced Cytidine Deaminase (AID): AID signal | Single-stranded DNA cytosine deaminase (Homo sapiens), Q9GZX7 | AID deamination FRET fluorescence, UDG-coupled, 4 h | Potency, µM (highest dose often 115 µM), most hits filed as inhibitors | 91,000 compounds, 0.32% hits | AID 1347428, 2020; further: nearly all actives have a fitted effect of over 25% in size
Target sequence (Q9GZX7 whole entry, looked up): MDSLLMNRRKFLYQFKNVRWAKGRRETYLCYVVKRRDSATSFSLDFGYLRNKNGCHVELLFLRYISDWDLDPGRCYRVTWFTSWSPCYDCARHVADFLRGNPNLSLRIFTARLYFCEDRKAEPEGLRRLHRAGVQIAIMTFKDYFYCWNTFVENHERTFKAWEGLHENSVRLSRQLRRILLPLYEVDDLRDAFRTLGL
UDG counter: Primary qHTS assay for inhibitors of Activation Induced Cytidine Deaminase (AID): UDG Counterscreen signal. Uracil-DNA glycosylase. FRET deamination/UDG coupled assay, UDG read, 4 h. Potency, µM (titrated, usually from 115 µM), most hits filed as inhibitors. 91,000 compounds, 0.14% hits. AID 1347430, 2020; further: nearly all actives have a fitted effect of over 65% in size
Numbers stand for hits; ! = not confirmed by another sample. Rows were chosen to be rich in hits. Some 0.47% of all compounds tested hit in one or more screens of this group. The call rests on the fitted dose curve; in most records, active means well fitted curve in the direction sought with a large enough effect; inconclusive means small, poorly fitted or top-dose-only effect, or another doubt; inactive means no such curve, though single readings can be large; an effect the other way counts as inactive or inconclusive.

`COc1cccc(Cc2nc3ccccc3nc2SCC(=O)N2CCCCC2C)c1` (configuration not stated) gave AID inhibitor inconclusive and UDG counter inactive.
For CC(C)c1ccc(Nc2ncnc3onc(-c4ccc(F)cc4)c23)cc1 the results were AID inhibitor inconclusive and UDG counter 89.1µM.
Cc1cccc(-n2c(SCc3nc(-c4ccccc4C)no3)nnc2-c2ccccc2)c1 was read as AID inhibitor inactive and UDG counter inactive.
`COc1ccc(Nc2nc3ccccc3nc2NS(=O)(=O)c2ccc(Cl)cc2)cc1OC` gave AID inhibitor 79µM! and UDG counter inactive.
`CC(C)=CC1C(C(=O)NC2CCCCC2C(F)(F)F)C1(C)C` (configuration not stated) gave AID inhibitor inactive and UDG counter inactive.
`CC(C)(C)c1ccc(C(=O)NCC(c2cccs2)S(=O)(=O)c2cccs2)cc1` (configuration not stated) gave AID inhibitor inconclusive and UDG counter inactive.
Screening CC(C)c1ccc(OCC(=O)Nc2cc(-c3nc4ncccc4o3)ccc2Cl)cc1 returned AID inhibitor inactive and UDG counter inactive.
CCC(NC(C)C)C(O)c1ccc(O)c(O)c1 (configuration not stated) was read as AID inhibitor 45µM and UDG counter inactive.
Screening Fc1ccc(NCc2ccccc2F)cc1 returned AID inhibitor inactive and UDG counter inactive.
For CC1Sc2ccc(C(=O)NNC(=O)CSc3cccc4cccnc34)cc2NC1=O (configuration not stated) the results were AID inhibitor 22µM and UDG counter inactive.
For CCCCC(=O)Nc1oc2c(C)cccc2c(=O)c1-c1ccccc1 the results were AID inhibitor inactive and UDG counter 79µM.
For Cc1ccc(CN(C(=O)COc2ccc(Cl)cc2Cl)C2CCS(=O)(=O)C2)o1 (configuration not stated) the results were AID inhibitor inactive and UDG counter inactive.
For CC(C1CC1)N(Cc1ccccc1)C(=O)CSc1cc(C(N)=O)c2ccccc2n1 (configuration not stated) the results were AID inhibitor inactive and UDG counter inactive.
For Cc1cccc(N2CCN(C(=O)c3c4c(nc5ccccc35)C(=O)N(C3CCCCC3)C4)CC2)c1C the results were AID inhibitor 28µM and UDG counter inactive.
For O=C(CCCCCCCC(=O)NNC(=O)c1ccc(Cl)cc1)NNC(=O)c1ccc(Cl)cc1 the results were AID inhibitor inactive and UDG counter inactive.
Screening COc1ccc(-c2nc(NC(=O)Cn3cnc4c3c(=O)n(C)c(=O)n4C)sc2C)cc1 returned AID inhibitor inactive and UDG counter inactive.
Screening Cc1cccc(N2CCN(c3ncnc4onc(C)c34)CC2C)c1 (configuration not stated) returned AID inhibitor inactive and UDG counter inactive.
`CC(C)(C)c1ccc(CSc2nc3c(c(=O)[nH]2)CCCC3)cc1` gave AID inhibitor inactive and UDG counter 79.4µM.
Screening NNc1cccc(S(=O)(=O)c2cccc(NN)c2)c1 returned AID inhibitor inconclusive and UDG counter 44.7µM.
For CC(C)c1ccc(S(=O)(=O)c2nnn3c2nc(N2CCN(C)CC2)c2sccc23)cc1 the results were AID inhibitor 18µM and UDG counter inactive.
For Cc1ccc(OCC(=O)N(Cc2nc(-c3ccccc3)no2)C(C)C)cc1C the results were AID inhibitor inactive and UDG counter inactive.
For CC1Cc2ccccc2N1S(=O)(=O)c1nnc(NC(=O)c2ccccc2Br)s1 (configuration not stated) the results were AID inhibitor 44.7µM and UDG counter inactive.
Cc1nnc(SCc2nc(-c3ccc(Cl)cc3)no2)n1-c1ccc(F)cc1 was read as AID inhibitor inconclusive and UDG counter 79µM.
`COc1cc(OC)c(C(=O)OCc2ccccc2Br)cc1OC` gave AID inhibitor inactive and UDG counter inactive.
Screening COc1cc(NC(=O)CC(c2ccc(C)cc2)N2Cc3ccccc3C2=O)cc(OC)c1 (configuration not stated) returned AID inhibitor 45µM and UDG counter inactive.
Screening Cc1ccc(CNCCN2CCCC2)cc1 returned AID inhibitor inactive and UDG counter inactive.
Screening O=C(NC1CCS(=O)(=O)C1)C1CCN(C2=NS(=O)(=O)c3ccccc32)CC1 (configuration not stated) returned AID inhibitor inactive and UDG counter inactive.
For CCOC(=O)c1c(C)oc2nc(C)nc(N3CCN(c4ccccc4)CC3)c12 the results were AID inhibitor inactive and UDG counter inactive.
CC(C)Cn1nc(C(=O)OCC(N)=O)c2ccccc2c1=O was read as AID inhibitor inactive and UDG counter inactive.
`COC(=O)c1ccc(CNC(=O)c2cc(-c3ccc(C)cc3)nc3ccccc23)cc1` gave AID inhibitor inactive and UDG counter inactive.
`Cc1ccc2nc(Cl)c3cc(C(=O)N4CCCCC4C)sc3c2c1` (configuration not stated) gave AID inhibitor inconclusive and UDG counter inactive.
Screening CC(=O)c1cc(CCC(=O)OC(C)C(=O)C23CC4CC(CC(C4)C2)C3)oc1C (configuration not stated) returned AID inhibitor inactive and UDG counter inactive.
For CCOc1ccc(-n2c(SCc3nc(-c4ccc(OC)cc4)no3)nnc2-c2ccncc2)cc1 the results were AID inhibitor inconclusive and UDG counter 79µM.
For Cc1ccc(C)c(NC(=O)C23CCC(=O)N2c2ccccc2C(=O)N3Cc2ccccc2)c1 (configuration not stated) the results were AID inhibitor inactive and UDG counter inactive.
For CC(C)C(=O)Nc1ccc(Cl)cc1F the results were AID inhibitor inactive and UDG counter inactive.
Screening COc1ccccc1NC(=O)Cn1nc(-c2ccc(C)cc2)c2c(c1=O)CCCC2 returned AID inhibitor inconclusive and UDG counter inactive.
For Cc1oc(-c2ccccc2Cl)nc1CS(=O)(=O)CC(=O)NC(C)c1ccccc1 (configuration not stated) the results were AID inhibitor inconclusive and UDG counter inactive.
Cn1c(C=O)cc2ccccc21 was read as AID inhibitor inactive and UDG counter inactive.
O=S1(=O)c2ccccc2N(Cc2ccc(F)cc2)c2ccccc21 was read as AID inhibitor inconclusive and UDG counter inactive.
For Cc1ccc(C(C)NC(=O)Nc2ccc(Cl)cc2F)c(C)c1 (configuration not stated) the results were AID inhibitor 14µM and UDG counter inactive.
Screening CCC(CC)c1nnc(NC(=O)c2nn(Cc3ccccc3)c(=O)c3ccccc23)s1 returned AID inhibitor inactive and UDG counter inactive.
For COc1ccc(Nc2nc(Nc3ccc(F)cc3)nc3nccnc23)cc1 the results were AID inhibitor 25.1µM and UDG counter inactive.
COc1cc(NC(=O)CSc2nc(-c3ccc(C)cc3)nc3c2Cc2ccccc2O3)cc(OC)c1 was read as AID inhibitor inactive and UDG counter inactive.
Screening COc1ccc(Cl)cc1C(=O)NCCN1CCCCC1 returned AID inhibitor inactive and UDG counter inactive.
Screening COc1ccc(Cl)cc1NC(=O)CSC1=Nc2ccccc2C2=NC(CC(=O)NC3CCCCC3)C(=O)N12 (configuration not stated) returned AID inhibitor 32µM and UDG counter inactive.
Screening CCn1cc2nc(SCc3cccc(Cl)c3)n(Cc3ccc(C)cc3)c(=O)c2n1 returned AID inhibitor inactive and UDG counter inactive.
Screening O=C(OCc1cccc(Br)c1)c1cccc(O)c1 returned AID inhibitor inactive and UDG counter inactive.
CCc1ccc(NC(=O)c2oc3c(c2C)-c2[nH]ncc2CC3)cc1 was read as AID inhibitor inconclusive and UDG counter inactive.
CCOc1ccc(-n2c(SCc3nc(-c4ccccc4C)no3)nnc2-c2ccccc2)cc1 was read as AID inhibitor inactive and UDG counter inactive.

Bioassay records (PubChem)
